Screens: PubChem, National Center for Advancing Translational Sciences (NCATS)
Rows were chosen to be rich in hits. Some 19% of all compounds tested hit in one or more screens of this group.
TDP1 inh: inhibitors of human tyrosyl-DNA phosphodiesterase TDP1; Q9NUW8; recombinant TDP1, AlphaScreen DNA substrate cleavage; Potency, µM (highest dose often 130 µM), inactives show at the highest dose activity change, negative = inhibition, most hits filed as inhibitors; hit rate 0.28% among 350,000; AID 485290; note: potency is the fitted concentration of half-maximal effect; % is set by controls: 0 for no effect and ±100 for the full control effect; nearly all actives have a fitted effect of over 40% in size
Target sequence (Q9NUW8 whole entry, looked up): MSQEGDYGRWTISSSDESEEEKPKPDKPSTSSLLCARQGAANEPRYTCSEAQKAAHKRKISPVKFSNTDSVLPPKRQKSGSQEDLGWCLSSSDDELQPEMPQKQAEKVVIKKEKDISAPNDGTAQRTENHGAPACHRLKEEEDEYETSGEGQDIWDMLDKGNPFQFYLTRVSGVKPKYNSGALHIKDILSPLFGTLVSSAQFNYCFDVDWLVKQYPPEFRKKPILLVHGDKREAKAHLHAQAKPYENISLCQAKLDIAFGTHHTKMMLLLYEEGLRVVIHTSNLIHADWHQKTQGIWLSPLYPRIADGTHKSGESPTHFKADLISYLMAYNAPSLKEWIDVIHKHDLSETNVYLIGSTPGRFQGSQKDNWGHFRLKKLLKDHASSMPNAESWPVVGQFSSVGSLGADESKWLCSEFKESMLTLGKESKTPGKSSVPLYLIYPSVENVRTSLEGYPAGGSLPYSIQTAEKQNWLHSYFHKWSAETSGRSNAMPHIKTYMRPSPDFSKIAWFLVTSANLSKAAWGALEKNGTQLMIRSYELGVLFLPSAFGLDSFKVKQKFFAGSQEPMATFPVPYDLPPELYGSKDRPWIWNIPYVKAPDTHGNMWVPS
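Compounds were preincubated with Tdp1 (1 nM final) for 15 min at room temperature before substrate (15 nM final) started a 5 min reaction; beads (10 ug/ml final) were then added for 10 min before AlphaScreen detection.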
TDP1 cell CPT: growth inhibition of DT40 Tdp1-/-;hTDP1 cells with camptothecin (screen for TDP1 inhibitors); chicken DT40 Tdp1-/-;hTDP1 cells + 20 nM CPT, ATP luminescence, 48 h; Potency, µM (titrated, usually from 46.2 µM), without a hit: at the top dose activity change, negative = growth inhibition, actives largely listed as inhibitors; hit rate 12% among 420,000; AID 686979; note: potency is the fitted concentration of half-maximal effect; % is set by controls: 0 for no effect and ±100 for the full control effect; nearly all actives have a fitted effect of over 55% in size
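Chicken DT40 Tdp1-/- cells complemented with human TDP1, 400 cells/well, exposed to compounds plus 20 nM camptothecin for at least 48 h at 37 C; viability read as ATP content by CellTiter-Glo luminescence.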
TDP1 cell noCPT: qHTS for Inhibitors of human tyrosyl-DNA phosphodiesterase 1 (TDP1): qHTS in cells in absence of CPT; Potency, µM (doses to about 46.2 µM), for the others: top-dose activity change, negative = growth inhibition, hits mostly inhibitors; DT40 Tdp1-/- hTDP1 cells, no CPT, ATP luminescence, 48 h; hit rate 15% among 420,000; AID 686978, 2013; note: potency is the fitted concentration of half-maximal effect; % is set by controls: 0 for no effect and ±100 for the full control effect; nearly all actives have a fitted effect of over 55% in size
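Cells were dispensed at 400 per well, compounds added by pin tool, plates incubated ≥48 hr at 37 °C, then CellTiter-Glo added for 30 min at room temperature before luminescence reading. Line: DT40 Tdp1-/- complemented with hTDP1; camptothecin omitted.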
HepG2 viability: counter-screen for TGF-b inhibitors: cytotoxicity in HepG2 cells; HepG2 CAGA-GFP viability, ATP luminescence, 18 h; Potency, µM (series often up to 46.1 µM), without a hit: at the highest dose activity change, negative = cytotoxicity, most hits filed as cytotoxic; hit rate 0.76% among 410,000; note: potency is the fitted concentration of half-maximal effect
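HepG2 CAGA-GFP cells (1000/well, DMEM with 1% FBS) received compound, then TGF-beta at 500 pg/mL final, and were incubated 18 hours at 37 degrees C. Viability was read by CellTiter-Glo luminescence. Media-only wells were set as complete cell-killing and DMSO as no toxicity.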
IL-1B inflam inh: inhibitors of inflammasome signaling (IL-1 beta secretion). THP-1 LPS/ATP IL-1B secretion, AlphaLISA, 16 h; hits give low values. activity change, % at 57.5 µM. hit rate 4.7% among 360,000; in the data active = activity change below about -50%; inconclusive = mostly about -30% to -49%; note: % is set by controls: 0 for no effect and ±100 for the full control effect
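Secreted IL-1B measured by AlphaLISA bead assay after 16 h compound exposure of THP-1 cells; compounds (final up to 57.5 uM) added 1 h before LPS (250 ng/mL) and ATP (1.25 mM) stimulation; lower signal means less secretion.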
TGFb SMAD3 inh: inhibitors of TGF-b signaling. HepG2 CAGA-GFP TGF-b/SMAD3 reporter, GFP fluorescence, 18 h; TGF-beta stimulated, 500 pg/mL final. Potency, µM (titrated, usually from 46.1 µM), for the others: top-dose activity, negative = inhibition, usual class: inhibitors. hit rate 1.2% among 410,000. AID 588855; note: potency is the fitted concentration of half-maximal effect; % is set by controls: 0 for no effect and ±100 for the full control effect; nearly all actives have a fitted effect of over 65% in size
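TGF-beta reporter screen: HEPG2 CAGA-GFP, 1% FBS, 500 pg/mL TGF-beta final, 18 h; per-cell GFP summed per well; curves fitted and categorized by class.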
Numbers without * were called inactive; ? = inconclusive; . = not tested or not shown; [ ] = remark or other dose. Unless noted, calls come from the whole dose curve; as a rule, active = well fitted curve in the direction sought with a large enough effect; inconclusive = small, poorly fitted or top-dose-only effect, or another doubt; inactive = no such curve, though single readings can be large; an effect the other way counts as inactive or inconclusive.

SMILES | TDP1 inh | TDP1 cell CPT | TDP1 cell noCPT | HepG2 viability | IL-1B inflam inh | TGFb SMAD3 inh
CCc1cccc(C)c1NC(=O)CN1C(=O)C2(SCC(=O)N2c2cc(C)cc(C)c2)c2ccccc21 (stereo not drawn) | 1% | 18µM* | 16µM* | 1% | . | -8%
CCN(CC)S(=O)(=O)c1ccc2c(c1)c(=O)c(C(=O)N(C)Cc1ccccc1)cn2C | 2% | 4% | -12% | -7% | . | -46%
O=C(CSc1nc2ccccc2s1)N1N=C(c2cccs2)CC1c1ccc(F)cc1 (stereo not drawn) | 3% | ? | ? | 1% | -7 | -4%
COc1ccc(S(=O)(=O)n2nc(-c3ccco3)nc2NCc2ccc(C(C)C)cc2)cc1 | 3% | 18µM* | 23µM* | -5% | . | -5%
CN(CC(=O)NCCc1ccc(S(N)(=O)=O)cc1)CC(=O)Nc1ccc(Cl)c(C(F)(F)F)c1 | . | 13µM* | 13µM* | -47% | ? | 0%
O=C(c1ccc2snnc2c1)N1CCN(c2ccccn2)CC1 | 0% | -4% | -9% | 4% | -85* | 12%
Cc1ccc(N2CCN(c3nc4ccc(C)cc4n4nnnc34)CC2)c(C)c1 | -6% | -27% | ? | 2% | . | 28%
O=C(CSc1nc2ccccc2c(=O)n1CCCN1CCOCC1)Nc1ccccc1OC(F)F | 1% | 18µM* | 21µM* | -6% | -24 | -19%
CC1CCCCN1C(=O)CCNC(=O)Cn1cnc2ccccc2c1=O (stereo not drawn) | 1% | -4% | 1% | -15% | 3 | 0%
Cc1cccc(NC(=O)CSc2nc(=O)n(CCN3CCOCC3)c3c2CCC3)c1 | 5% | 0% | -3% | -11% | . | -4%
Cc1ccccc1Cn1c2ccccc2c2cnn(CC(=O)NC3CCC(C)CC3)c(=O)c21 (stereo not drawn) | 8% | 18µM* | 18µM* | -43% | . | -31%
O=C(NCCc1ccccc1)Nc1ccc(Cl)cc1 | -5% | -7% | -8% | 2% | -4 | 10%
CCOC(=O)/C=C/C(=O)OCC(=O)Nc1cccc(Br)c1 | -2% | -19% | ? | -13% | -62* | -3%
Cc1ccc2cc(C(c3nnnn3Cc3ccccc3)N3CCN(c4ccccc4)CC3)c(=O)[nH]c2c1 (stereo not drawn) | 3% | 13µM* | ? | 10% | -21 | ?
COc1ccc(Cc2c(C(C)(C)C)nc3ccc(Br)cn23)c(C)c1 | . | ? | ? | -8% | 29 | -26%
CCCCOc1ccc(C(=O)NCc2nnnn2-c2ccc(C)c(C)c2)cc1 | 8% | 16µM* | ? | -17% | . | ?
Cn1c(=O)c2[nH]c(CCCCCc3nc4ccccc4[nH]3)nc2n(C)c1=O | . | -11% | -13% | 8% | 4 | -5%
Cc1ccc(NC(=O)c2cc(=O)c3ccccc3o2)cc1S(=O)(=O)N1CCCCC1 | 0% | ? | 21µM* | -5% | ? | 1%
CCc1ccc(CNC(=O)CCC(=O)n2ncc3cc(C)ccc32)cc1 | . | 5% | -4% | -23% | 10 | -3%
CC(NS(=O)(=O)c1ccccc1[N+](=O)[O-])c1ccccn1 (stereo not drawn) | . | 2% | ? | 5% | . | 3%
CC(C)(C)[C@@H](O)C(Cc1ccc(Cl)cc1)n1cncn1 (stereo partly drawn) | 13% | . | . | . | . | .
COc1ccc(CCn2c(=N)c(C(=O)NC3CCCC3)cc3c(=O)n4ccccc4nc32)cc1 | 2% | 4.1µM* | 3.3µM* | 1% | -83* | 11%
O=C1/C(=C/c2ccncc2)SC(=S)N1C1CCS(=O)(=O)C1 (stereo not drawn) | -2% | 5.8µM* | 8.2µM* | 20µM* | -92* | ?
O=C(CN1C(=O)c2cccc([N+](=O)[O-])c2C1=O)OCC(=O)N1CCCCC1 | -3% | 1% | 3% | 37% | 2 | 8%
Oc1cccc2ccc(Nc3ccccn3)nc12 | 14% | 1.6µM* | 3.7µM* | 5.6µM* | -110* | ?
SMILES | TDP1 inh | TDP1 cell CPT | TDP1 cell noCPT | HepG2 viability | IL-1B inflam inh | TGFb SMAD3 inh
CCn1c(SCC(=O)Nc2cc(OC)ccc2OC)nnc1C1CCCCC1 | 2% | 29µM* | -25% | -10% | -24 | 8%
COc1cc2[nH]c(=O)n(CCCCCC(=O)N3CCN(c4ccc(Cl)cc4)CC3)c(=O)c2cc1OC | 0% | ? | 7.3µM* | 0% | . | 7%
CCOc1cccc(CNC(=O)c2ccc(N3CCCC3)c(NC(=O)NCc3ccc(F)cc3)c2)c1 | -1% | -14% | -29% | 1% | . | -5%
CC(=O)Nc1ccc(S(=O)(=O)N2CCC(N3CCN(Cc4ccc(C)cc4)C(=O)C3=O)CC2)cc1 | -8% | -3% | -8% | -3% | . | -12%
CC(=O)Nc1ccc(-c2ccnc3c2CC(C)(C(=O)NCc2ccncc2)O3)cc1 (stereo not drawn) | . | 6% | 1% | 0% | -1 | 7%
COc1ccc(CNC(=O)[C@H](C)[C@@H]2C[C@@]2(C)[C@@H](NC(=O)OCc2ccccc2)c2ccccc2)cc1OC | -8% | 15µM* | 12µM* | 4% | -27 | -1%
CCOC(=O)c1ccc(NC(=O)CC2C(=O)N(c3ccc(F)cc3)C(=O)N2Cc2ccc(C)cc2)cc1 (stereo not drawn) | 1% | 16µM* | ? | -24% | . | ?
CCn1c(SCC(=O)NC2CCCC2)nnc1-c1ccccn1 | 0% | 10% | 5% | -14% | 0 | 2%
CC(C)COc1ccc(C(=O)NNC(=O)c2ccc(=O)[nH]c2)cc1 | -8% | -10% | 9% | 1% | 30 | -2%
CCOC(=O)C(=O)N(C)c1c(CC)nc2c(OCc3cccc(Cl)c3)cccn12 | . | 16µM* | ? | -5% | 18 | 0%
COCCNC(=O)C(c1ccc(O)cc1)N(Cc1cccs1)C(=O)CCC(=O)Nc1ccccn1 (stereo not drawn) | 7%[0.0935 µM] | 0% | -1% | 4% | -2 | 4%
Cc1ccc(/C=N/NC(=O)c2ccc3ccccc3c2)s1 | 1%[56.1 µM] | 0.82µM* | 0.82µM* | -3% | 47 | -20%
COC(=O)[C@@]1(Cc2ccc(OC)cc2)[C@H]2c3cc(C(=O)N(C)C)n(Cc4ccc(OC(F)(F)F)cc4)c3C[C@H]2CN1C(=O)c1ccccc1 | 5% | 21µM* | 21µM* | -17% | -62* | ?
COc1ccccc1CNC(=O)c1ccc(Cn2c(SCc3ccccc3)nc3cccnc32)cc1 | 1% | ? | ? | -12% | . | 0%
